Reference: PubChem BioAssay (NCI)
This is part of a sample that, as a whole, favours compounds with a hit. Of some 79,000 tested, about 15% had one in any assay. Cut-off read from the data, not from the text of the source: active = growth inhibition above about 70%; inactive = the rest.

Tests used:
[1] = NCI Yeast Anticancer Drug Screen. Data for the rad50 strain (AID 155);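 note: 0% = growth of vehicle-only cultures of the same strain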; details: S. cerevisiae rad50 strain growth inhibition; at 50.0 µM; hits give high values
Outline: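 Genetically altered yeast (DNA repair pathway); compound treatment; growth inhibition vs vehicle ctrl.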

[2] = NCI Yeast Anticancer Drug Screen. Data for the mec2-1 strain (AID 157); details: S. cerevisiae mec2-1 strain, at 50.0 µM, hits give high values
Outline: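 Test agents were screened against the mec2-1 yeast strain, with defined DNA repair or cell cycle alteration. Growth was scored as inhibition against vehicle-only controls.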

[3] = NCI Yeast Anticancer Drug Screen. Data for the sgs1 mgt1 strain (AID 161);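 note: 0% = growth of cultures given vehicle only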; details: S. cerevisiae sgs1 mgt1 strain, at 50.0 µM, hits give high values
Outline: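 Inhibition of yeast growth, normalised to vehicle-treated controls, is reported for a strain bearing genetic alterations in DNA damage repair.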

[4] = NCI Yeast Anticancer Drug Screen. Data for the cln2 rad14 strain (AID 165);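 note: 0% = growth equal to vehicle treated cultures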; details: S. cerevisiae cln2 rad14 strain, at 50.0 µM, hits give high values
Outline: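 Growth of compound-exposed yeast (cln2 rad14 genotype) measured and expressed as inhibition relative to vehicle.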

[5] = NCI Yeast Anticancer Drug Screen. Data for the bub3 strain (AID 167); details: S. cerevisiae bub3 mutant strain, at 50.0 µM, hits give high values
Outline: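 Yeast carrying a defined mutation is treated with each compound, and growth is compared with that of vehicle-exposed cells to give inhibition.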

[6] = NCI Yeast Anticancer Drug Screen. Data for the mlh1 rad18 strain (AID 175); details: S. cerevisiae mlh1 rad18 strain growth inhibition; at 50.0 µM; hits give high values
Outline: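 In this whole-cell yeast screen, a strain with altered DNA damage repair is challenged with compound, and its growth is measured against matched vehicle-treated controls.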

Measured: growth inhibition

CC(=O)OCC(=O)[C@@]1(O)CC[C@H]2[C@@H]3CC[C@H]4[C@H](Br)C(=O)CC[C@]4(C)[C@H]3C(=O)C[C@@]21C
inactive: [1] -20.1% | [2] -33.1% | [3] -11.3% | [4] -12.8% | [5] -8.1% | [6] -23.9%

Fc1ccccc1C1CC(c2ccc3ccccc3c2)=Nc2ccccc2S1 (stereo unspecified)
inactive: [1] 30.9% | [2] 12.1% | [3] 18.4% | [4] 13.4% | [5] 10.4% | [6] 34.4%

CCOC(=O)CCC(=O)C(=O)OCC
inactive: [1] 13.1% | [2] -24.8% | [3] 13.2% | [4] 20.9% | [5] 1.4% | [6] 20.1%

NC(=O)c1cc(OCc2ccccc2)nc2nc(Cl)nc(N)c12
inactive: [1] -5.05% | [2] 14.6% | [3] 3.35% | [4] -15.8% | [5] -0.8% | [6] 5.05%

CC(C)=C1C(=O)C[C@]2(C)C[C@H]3/C(=C(/C)CCC12)CC[C@@]3(C)O (stereo partly specified)
inactive: [1] 46.5% | [2] -1.25% | [3] 2% | [4] 28.6% | [5] -6.05% | [6] -8.4%

CC(=O)Nc1ccc(C(=O)CC(c2ccccc2)N2CCOCC2)cc1 (stereo unspecified)
inactive: [1] 4.3% | [2] 14.1% | [3] 11.9% | [4] -19% | [5] 26.1% | [6] 2.8%

O=C(O)CC(NC(=O)/C(=C/c1ccccc1)NC(=O)c1ccccc1)C(=O)O (stereo unspecified)
inactive: [1] -2.45% | [2] 0.65% | [3] 2.95% | [4] 6.85% | [5] 25.1% | [6] -22.1%

COc1cccc(N2C(=O)/C(=C/c3ccc(N(CCC#N)CCC#N)cc3)N=C2c2cc([N+](=O)[O-])ccc2Cl)c1
inactive: [1] 7.9% | [2] 27.9% | [3] 40.8% | [4] 32% | [5] 32.1% | [6] 28.9%

N#CCC(=O)NCCc1ccccn1
inactive: [1] -6.75% | [2] -3.7% | [3] -13.8% | [4] -44.6% | [5] 10.2% | [6] -9.05%

CCOC(=O)c1c(-c2ccc([N+](=O)[O-])cc2)c(/C=N\O)n(-c2ccccc2)c1C
inactive: [1] 1.45% | [2] 6.7% | [3] 3.3% | [4] -17% | [5] -1.95% | [6] 20%

O=C(NNC(=S)S)c1ccncc1
inactive: [1] 7.5% | [2] 2.4% | [3] -1.2% | [4] -8.95% | [5] 11.7% | [6] 21.9%

CC[O-].CC[O-].O=C1c2ccccc2C(=O)c2c(O)ccc([O-])c21.O=C1c2ccccc2C(=O)c2c(O)ccc([O-])c21.[Ti+4]
inactive: [1] -20.6% | [2] 1.75% | [3] -3.45% | [4] -4.3% | [5] -17.9% | [6] -14.8%

O=[N+]([O-])c1ccc(/C=C2/c3ccccc3-c3nc4ccccc4cc32)cc1
inactive: [1] 21.9% | [2] -2.55% | [3] -2.9% | [4] -2.6% | [5] 7.3% | [6] 20.8%

CS(=O)(=O)OC(OS(C)(=O)=O)(OS(C)(=O)=O)OS(C)(=O)=O
inactive: [1] 15.9% | [2] 6.2% | [3] 0.65% | [4] -7.9% | [5] -2.4% | [6] 9.3%

CCCCCCCCCCCCCCCCOc1ccc(OC)cc1C(=O)NNC(=S)SC
inactive: [1] 14.7% | [2] -0.1% | [3] 24.6% | [4] 8.55% | [5] 34% | [6] 21.2%

O=C(Cc1ccccn1)c1cccnc1
inactive: [1] -1.15% | [2] -9.7% | [3] -4.75% | [4] -27.2% | [5] -17% | [6] -4.25%

CCc1ccccc1NC(=O)/C(CC(=O)c1c(C)n([O-])c2ccccc2[n+]1=O)=N\NS(=O)(=O)c1ccc(C)cc1
inactive: [1] -18.8% | [2] -8.25% | [3] -12.3% | [4] 12.7% | [5] 7.25% | [6] 2.5%

CCCC(=O)OCc1ccc(Cl)c(Cl)c1
inactive: [1] 21.6% | [2] 16% | [3] 9.45% | [4] 8% | [5] 9.15% | [6] -3.85%

CC(=O)O[C@]12CCCCCC1C1(O)C(O)CCCC[C@H]12 (stereo partly specified)
inactive: [1] 10.2% | [2] -23.6% | [3] -21.2% | [4] 4.45% | [5] -10.3% | [6] -16.4%

OCCN(CCO)c1ccc(O)cc1
inactive: [1] -6.85% | [2] 2.3% | [3] -17.1% | [4] 13.6% | [5] -3.6% | [6] -11.7%

C=CCc1cc(OC)ccc1O
inactive: [1] 22.3% | [2] 36.8% | [3] 30.8% | [4] -3% | [5] 22.3% | [6] 19.6%

Brc1ccc(Br)c2nc(/C=C/c3ccccc3)ccc12
inactive: [1] 11.8% | [2] 1.85% | [3] -7% | [4] -22.6% | [5] 2.45% | [6] 8.25%

Cn1c(=O)c2c(nc(C[N+]3([O-])CCOCC3)n2C)n(C)c1=O
inactive: [1] -4.75% | [2] -34.9% | [3] -27.9% | [4] 8.35% | [5] -11.5% | [6] -27.9%

Nc1[nH]c(=S)[nH]c(=O)c1N=O
inactive: [1] -2.75% | [2] -2.55% | [3] -5.75% | [4] -14.7% | [5] -4.1% | [6] 3.95%

O=C(NC(c1ccccc1)C(O)C(=O)OCc1ccc2c(c1)C(=O)c1ccccc1C2=O)c1ccccc1 (stereo unspecified)
inactive: [1] 10.9% | [2] 15.4% | [3] -23.3% | [4] -0.15% | [5] -8.9% | [6] 20.6%

Cn1ccc(=O)n(C)c1=O
inactive: [1] -8.15% | [2] -10.8% | [3] 2% | [4] 5.15% | [5] 5.05% | [6] 2.25%

O=C1C(=O)N(C2CCCCC2)C(=S)N1C1CCCCC1
inactive: [1] -31.9% | [2] -30.1% | [3] -62.1% | [4] -2.5% | [5] -5.2% | [6] 12.3%

CC(=Nc1ccc(C)cc1)NNc1nc2ccccc2s1
inactive: [1] 15.1% | [2] -7.3% | [3] 13.2% | [4] -37.2% | [5] 17.3% | [6] 25%

CCCCOC(=O)c1cccc(C(=O)OCCCC)n1
inactive: [1] -20.9% | [2] -18.9% | [3] -14.1% | [4] -5.6% | [5] -11.5% | [6] -22.8%

O=[N+]([O-])C(/C=C(\Cl)[N+](=O)[O-])=C(N1CCOCC1)N1CCOCC1
inactive: [1] -4.7% | [2] -1.2% | [3] 24.9% | [4] -9.5% | [5] 13.9% | [6] 5.45%

CCn1c2ccccc2c2nnc(NCCCO)nc21
inactive: [1] -14.7% | [2] -31.3% | [3] -16.5% | [4] -1.25% | [5] -51.7% | [6] 7.55%

O=[N+]([O-])c1ccc(Nc2ccccc2)c([N+](=O)[O-])c1
inactive: [1] 2.4% | [2] -12.8% | [3] -1.4% | [4] -32.2% | [5] -7.05% | [6] 8.5%

O=S(=O)(Nc1ccc(NS(=O)(=O)c2ccccc2)nc1)c1ccccc1
inactive: [1] 13.8% | [2] -0.55% | [3] 32.1% | [4] -19.9% | [5] 5.3% | [6] -0.75%

COc1cc(C=O)cc(OC)c1
inactive: [1] -19.3% | [2] -49.3% | [3] -20.4% | [4] 12.4% | [5] -51% | [6] -2.25%

COC(=O)C12OCC34C(CC5C(C)CC(=O)C(O)C5(C)C3C(O)C1O)OC(=O)C(OC(C)=O)C24 (stereo unspecified)
inactive: [1] 31.2% | [2] 44.4% | [3] 11.6% | [4] 36% | [5] 24.2% | [6] 31.6%

O=c1cc(CCl)nc2c3ncn(C4OC(CO)C(O)C4O)c3ncn12 (stereo unspecified)
inactive: [1] -11.8% | [2] -16.5% | [3] -0.25% | [4] -5.95% | [5] -8.15% | [6] -0.55%

CC[O-].CC[O-].COc1ccc(C(=O)[CH-]C(C)=O)cc1OC.COc1ccc(C(=O)[CH-]C(C)=O)cc1OC.[Ti+4]
inactive: [1] -17.4% | [2] 18.5% | [3] -2.7% | [4] 9.85% | [5] 29.9% | [6] -10.3%

Cn1c(=O)c2c(nc(NCCO)n2Cc2ccccc2)n(C)c1=O
inactive: [1] 20.1% | [2] 9.95% | [3] 7.2% | [4] 18.3% | [5] 8.45% | [6] 31.2%

CC(=O)OC1c2ccccc2C(=O)C1(OC(C)=O)c1ccccc1 (stereo unspecified)
inactive: [1] 0.7% | [2] 11.3% | [3] 12.7% | [4] 25.3% | [5] -10.9% | [6] 43.9%

Cc1ccc2nc(N(C)C)nc-2c2[nH]c(=O)[nH]c12
inactive: [1] -28.9% | [2] -31.6% | [3] -12.2% | [4] 3.9% | [5] -28.9% | [6] -19.3%

NC(=NC1CCCCC1)c1ccc(C(=O)OCC2CCCCC2)cc1
inactive: [1] 39.2% | [2] 12.6% | [3] 45.5% | [4] 19.9% | [5] 21.8% | [6] 26.4%
